Data reported in PubChem BioAssay (NCI).
This is part of a sample that, as a whole, favours compounds with a hit. Of some 83,000 tested, about 20% had one in any assay.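 Results are percent growth after 48 hours of single-concentration exposure. 100 means growth as in untreated cells, lower positive values show inhibition; negative values down to -100 show cell death.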 Unmarked numbers belong to inactive results. The source made the active and inactive calls. The calls were made as follows: active = growth percent below 10; inactive = the rest.

Columns and labels:
Experiment in all cases: NCI-60 one-dose screen, 48 h (100 = growth as untreated, 0 = no growth, -100 = all killed)
Conditions in all cases: 10 µM unless noted
DU-145 prostate = test system: DU-145 prostate
K-562 leukemia = test system: K-562 leukemia
MALME-3M melanoma = test system: MALME-3M melanoma
MDA-MB-231 breast = test system: MDA-MB-231 breast
RXF 393 renal = test system: RXF 393 renal
SF-268 CNS = test system: SF-268 CNS
SF-295 CNS = test system: SF-295 CNS
SF-539 CNS = test system: SF-539 CNS
UACC-257 melanoma = test system: UACC-257 melanoma
M14 melanoma = test system: M14 melanoma

| Structure (SMILES) | growth (DU-145 prostate) | growth (K-562 leukemia) | growth (MALME-3M melanoma) | growth (MDA-MB-231 breast) | growth (RXF 393 renal) | growth (SF-268 CNS) | growth (SF-295 CNS) | growth (SF-539 CNS) | growth (UACC-257 melanoma) | growth (M14 melanoma) |
| --- | --- | --- | --- | --- | --- | --- | --- | --- | --- | --- |
| CCC1=CCC[C@@]2(C)CCC[C@@]3(C)CCCC(C)(C)[C@]1([O-])[O+]32 | 105% | 101% | 107% | 121% | 111% | 107% | 99.7% | 103% | 105% | 101% |
| Cn1ccc(Nc2nccc(Oc3ccc(C(=O)Nc4cccc(F)c4)c(Cl)c3)n2)c1 | 47.9% | 70.6% | 94.6% | 99% | 105% | 79.4% | 61.8% | 84.9% | 79.5% | 96.9% |
| CC(=O)Oc1csc(N(C(C)=O)c2cc(C(=O)O)cc(C(=O)O)c2)n1 | 97.4% | 102% | 87.9% | 89.2% | 95.8% | 92.9% | 96.4% | 89.6% | 92.8% | 84.5% |
| Clc1cc(Cl)c2nc(-c3ccc(-c4ccc(/C=N/NC5=NCCN5)cc4)s3)cn2c1 | 87.4% | 3.66% (active) | 74.9% | 73.9% | 81.4% | 86% | 98.3% | 63.5% | 99% | 97.8% |
| c1ccc(Nc2nc(Nc3ccccc3)nc(Nc3ccccc3)n2)cc1 | 93.6% | 92.7% | 88.7% | 79.2% | 84.3% | 106% | 69% | 90.7% | 82.9% | 89% |
| COc1ccc(-c2c(N)n[nH]c2-c2cc3c(c(OC)c2OC)OCO3)cc1 | 108% | 98.4% | 97.8% | 83.7% | 108% | 99.1% | 102% | 93.1% | 98.7% | 101% |
| COc1ccc(Nc2nn3c(C)cc(C)nc3c2C(=O)Nc2ccc(C)cc2)c(OC)c1 | 113% | 108% | 124% | 108% | 107% | 100% | 107% | 102% | 98.6% | 101% |
| O=C(N/N=C/C=C\c1ccccc1)C(=O)N/N=C/C=C/c1ccccc1 | 112% | 113% | 117% | 111% | 127% | 105% | 104% | 114% | 106% | 107% |
| COc1ccc2c(c1)cn1c3ccc(OC)cc3[nH]c(=O)c21 | -87.1% (active) | -28.1% (active) | 42.1% | -86.9% (active) | -82.2% (active) | -14% (active) | -84.9% (active) | -84.9% (active) | 54.7% | -65.1% (active) |
| CCOC(=O)c1cn2c3c(cc(C)cc3c1=O)C(=O)/C(=C/c1ccccc1)C2 | 106% | 79.7% | 112% | 87.2% | 74.6% | 95.7% | 92.6% | 87.8% | 78.4% | 101% |
| Cc1ccc(S(=O)(=O)NCCCNc2cc(-c3cn(C(C)(C)C)nc3-c3cccc(O)c3)ccn2)cc1 | 76.1% | 11.8% | 61.9% | 62.5% | 60.2% | 54.8% | 51.7% | 49.7% | 72% | 56.8% |
| N/C(=N\S(=O)(=O)c1ccccc1)Nc1nc2ccccc2s1 | 111% | 84.9% | 105% | 92.3% | 99.4% | 92.2% | 92.7% | 91.2% | 92.6% | 101% |
| O=C(c1ccccc1)C1OC1c1ccc([N+](=O)[O-])cc1 (stereo not given) | 67.9% | 32.6% | 83.6% | 78.4% | 77.8% | 79.2% | 97% | 96.5% | 68.1% | 48.2% |
| COc1ccc(C(=O)N2NC(=O)/C(=C/c3ccc(Br)cc3)N=C2c2ccccc2)cc1 | 102% | 81.8% | 90.3% | 83.3% | 99.9% | 89.8% | 92.7% | 76.8% | 95.5% | 79.2% |
